D2 antagonist: D2 dopamine receptor (human) antagonism; P14416; HEK293 TREx D2 cells, calcium flux, dopamine EC80; inhibition, % at 10 µM; 340,000 compounds, 2% hits; AID 485344; in the data active means inhibition above about 30%; inactive means below that, where a call was filed; further: 0% is about no effect
Target sequence (P14416 whole entry, looked up): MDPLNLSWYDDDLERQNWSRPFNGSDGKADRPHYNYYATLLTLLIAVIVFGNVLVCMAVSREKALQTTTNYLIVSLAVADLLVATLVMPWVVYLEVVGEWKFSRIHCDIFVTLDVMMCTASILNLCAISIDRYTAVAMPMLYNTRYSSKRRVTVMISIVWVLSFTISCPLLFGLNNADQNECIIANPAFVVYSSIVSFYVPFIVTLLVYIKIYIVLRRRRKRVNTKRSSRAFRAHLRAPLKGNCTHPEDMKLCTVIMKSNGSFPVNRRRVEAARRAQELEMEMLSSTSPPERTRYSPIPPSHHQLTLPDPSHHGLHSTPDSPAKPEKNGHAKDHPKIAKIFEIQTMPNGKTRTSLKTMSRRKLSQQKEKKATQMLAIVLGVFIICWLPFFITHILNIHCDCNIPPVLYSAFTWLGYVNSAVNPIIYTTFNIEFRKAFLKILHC
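HEK293 T-REx D2 cells, tet-induced, calcium dye no-wash. Cpd pintool add, 180 s kinetic, then EC80 DA, 180 s kinetic. Ca flux read.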
D2 ag-1: agonists of human D2 dopamine receptor | P14416 | 340,000 compounds, 0.53% hits | HEK293 T-REx D2 cells, calcium flux agonist mode | activation, % at 2 µM;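 active means activation over 3 SD above normal in the single-dose calcium agonist read, cut at about 30% in these data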; further: 0% is about no effect
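Agonism is scored from calcium flux in a force-coupled, inducible HEK293 cell line expressing D2, read kinetically for 180 s after compound addition against dopamine controls.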
D2 PAM-1: positive allosteric modulators of human D2 dopamine receptor | DiscoveRx D2 beta-arrestin cells, luminescence, 90 min; 100% = 57 uM dopamine signal | potentiation, % (no concentration beside the values) | 360,000 compounds, 0.23% hits | AID 624464; in the data active means potentiation above about 50%
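PathHunter D2 cells, attached overnight at 37 deg C, received compound in DMSO plus dopamine at EC20 (50 nM final) for 90 min at 37 deg C. Beta-arrestin recruitment was read as luminescence after 1 h with detection reagent at ambient temperature.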
D2 ag-2: human D2 receptor agonism in beta-arrestin assay; 360,000 compounds, 0.084% hits; AID 624465; DiscoveRx PathHunter D2 beta-arrestin, luminescence, 90 min; 100% = 57 uM dopamine signal; activation, % (concentration not given with the values); in the data active means activation above about 40%
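Agonist mode: compounds alone added to overnight-plated D2 PathHunter cells for 90 min at 37 C, with 57 uM final dopamine (EC100) defining full response. Beta-arrestin recruitment detected by chemiluminescent reagent, read after 1 h at ambient temperature.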
D2 PAM-2: positively modulates the human D2 dopamine receptor allosterically | P14416 | HEK293 T-REx D2, calcium flux, EC20 dopamine potentiation | potentiation, % at 10 µM | 340,000 compounds, 0.34% hits;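 active means potentiation over 3 SD above the plate norm, cut at about 30% in these data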; further: 0% is about no effect
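Calcium flux readout, no-wash dye, 1 read/s. Inducible HEK293 Trex D2 line, overnight 30 C. Compound alone 180 s (agonist flags), then EC20 dopamine, another 180 s to score potentiation.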
Numbers without * were called inactive; ? = inconclusive; nt = no result given. Only some compounds are listed: those with a hit (about 2.4% of all), similar ones and a draw of the others.

SMILES	D2 antagonist	D2 ag-1	D2 PAM-1	D2 ag-2	D2 PAM-2
Cc1cc(C)c(N=Cc2c(O)n(-c3nccs3)c(=O)c3ccccc23)c(C)c1	41*	1	-33	-3	-27
C[C@H](C(=O)NCc1ccccc1)C(=O)c1ccccc1	5	-1	-3	1	-7
CCN(CC)CCOC(=O)c1ccc(NC(=O)CCCN2C(=O)/C(=C/c3cccs3)SC2=S)cc1	49*	-1	-43	-2	-26
CCCN1CCN(C(=O)CCc2nnc3ccc(N4CCN(c5cccc(OC)c5)CC4)nn23)CC1	32*	-1	-4	-6	-5
Cc1ccc(NC(=O)Nc2nnc(N(C)C3CCCCC3)s2)c(Cl)c1	nt	-1	nt	nt	8
O=C(c1cccc(C(F)(F)F)c1)C1CCCN(C(=O)Cn2cncn2)C1 (stereo unspecified)	-4	0	-11	-8	-5
CCOc1ccc(N2CC(O)(c3ccc(F)cc3)[N+]3=C2CCCC3)cc1 (stereo unspecified)	30*	2	-14	-2	-26
COc1ccc(NC2=NCC(=O)N2c2ccccc2F)cc1	37*	-1	-1	-4	7
Cc1ccccc1C(=O)N1[C@@H](C(C)C)COc2cc(Br)ccc2S1(=O)=O	nt	nt	-3	-5	nt
COc1cc(-c2coc3c(C(=O)NCc4ccc(OC)c(OC)c4)cccc23)ccc1O	nt	nt	-7	68*	nt
COc1cccc2cc(C(C)OC(=O)Nc3ccc(C)cc3)oc12 (stereo unspecified)	32*	1	-21	3	-8
CCn1c(=O)c(C(=O)NNC(=O)c2cccc(Cl)c2)c(O)c2ccccc21	12	18	-3	5	45*
CCOc1cc(C)c(Cl)cc1S(=O)(=O)N(C)C	49*	0	-3	0	7
COc1ccccc1NC(=O)CCn1cnc2ccccc2c1=O	nt	1	nt	nt	-5
COc1ccccc1N1CCN(C(CNC(=O)C(=O)NCCCN(C)C)c2cccnc2)CC1 (stereo unspecified)	nt	0	nt	nt	6
O=C(c1cccc(Cl)c1)N1CCN(Cc2ccncc2)CC1	-19	1	-11	-4	4
Cc1cccc(NC(=O)COC(=O)c2cccc3c2C(=O)c2ccccc2C3=O)c1C	-15	0	90*	?	-1
O=S(=O)(/C=C/c1ccccc1)Nc1ccc2c(c1)OCO2	34*	0	1	-1	16
COC(=O)c1cc(NC(=O)CN(c2ccccc2OC)S(=O)(=O)c2ccccc2)ccc1Cl	36*	1	-7	-2	-4
COc1ccc(-c2c3c(=O)n(C)c(=O)n(C)c3c3c(-c4ccc(C)cc4)nc4ccccc4n23)cc1	nt	-1	nt	nt	0
O=C(CCCn1cnc([N+](=O)[O-])n1)Nc1cccc(O)c1	35*	2	4	1	6
Cc1ccc(CNC(=O)c2ccc(N3CCC4(CC3)CC(c3ccccc3)=NO4)c([N+](=O)[O-])c2)cc1	45*	7	-28	-3	-7
NC(=O)c1ccc(C(F)(F)F)n(Cc2cccc(Cl)c2)c1=O	32*	1	-1	1	4
CCOc1ccc(CN(C)CC(=O)Nc2ccc3c(c2)CCC3)cc1OC	30*	2	-9	-1	-2
Cc1ccc(-n2c(=O)c3c(c4cc(C)ccc4n3C)n(CC(=O)N3CCCC3)c2=O)cc1	nt	0	nt	nt	nt
SMILES	D2 antagonist	D2 ag-1	D2 PAM-1	D2 ag-2	D2 PAM-2
Cc1c(C)n(O)c2ccc3nonc3c12	41*	1	1	-2	9
CC1(C)CC(=O)C(=Cc2cn(-c3ccccc3)nc2-c2ccc(Cl)cc2)C(=O)C1	32*	0	-7	-2	5
O=C(CCN1CCCO1)N1CCCC(N2CCN(c3ccccc3F)CC2)C1 (stereo unspecified)	7	-2	-10	-1	-6
Cc1ccc(OCCCN(C)C)c(Br)c1	37*	0	-18	-2	8
CN(CCNC(=O)c1cn(C)c2ccc(S(=O)(=O)N(C)C)cc2c1=O)CCc1ccccc1	45*	16	-11	-1	-24
Cc1ccc(CN2CCN(/N=C/c3cccs3)CC2)cc1	34*	-1	-30	-1	-25
CC(C)c1[nH]nc2c1C1(CCN(Cc3ccccc3)CC1)C(C#N)=C(N)O2	40*	5	2	11	-20
Cc1ccc(Nc2c3c(nc4nncn24)CCC3)cc1C	nt	0	nt	nt	9
Cn1nnnc1SCCCNCc1cc(Cl)ccc1OCc1ccccc1F	nt	-1	nt	nt	-23
CN(CCC#N)C(=O)Cn1nc(Cc2ccncc2)c2ccccc2c1=O	35*	-2	-6	-3	12
CC(=O)c1ccc(Nc2nc(CN)cs2)cc1	nt	nt	-10	-4	nt
S=c1[nH]c(-c2ccccc2)cn1/N=C/c1cccc2ccccc12	33*	0	-30	-16	-14
O=C(O)c1ccc(-c2ccc(/C=N/Nc3ccc([N+](=O)[O-])cc3)o2)cc1	8	54*	-5	-6	-4
OCC1(CCc2ccccc2)CCCN(C/C=C/c2ccccc2)C1 (stereo unspecified)	45*	-1	-21	5	-22
COc1ccc(NC(=O)c2ccccc2N(Cc2ccccc2)S(C)(=O)=O)cc1	0	3	-11	-4	-8
O=C(CNc1ccc(C(F)(F)F)cc1)Nc1cccc(S(=O)(=O)N2CCCCC2)c1	nt	nt	-12	1	nt
Cc1cccc(C)c1OCc1n[nH]c(=S)n1N	43*	2	-21	14	-5
CCc1ccccc1NC(=O)Nc1nnc(N(CC)c2ccccc2)s1	nt	nt	nt	nt	1
COCCn1c(C)cc(O)c(C(c2ccc(OC)cc2)N2CCN(c3ccccc3)CC2)c1=O (stereo unspecified)	nt	nt	nt	nt	-24
Cc1ccccc1-n1ncc2c([N+](=O)[O-])cc([N+](=O)[O-])cc21	-30	0	83*	8	12
CC1=CC(c2ccccc2)n2nc(NS(=O)(=O)c3ccc(C)cc3)nc2N1 (stereo unspecified)	121*	-1	-5	0	-3
CCOc1ccc(N2C(=O)c3[nH]nc(-c4ccc(OC)cc4)c3C2c2cccs2)cc1 (stereo unspecified)	nt	nt	nt	nt	19
O=[N+]([O-])c1ccc(CNc2ccc(Cl)cc2)s1	96*	-2	?	11	4
